In test [1] the target is Glucocorticoid receptor (Homo sapiens) (UniProt P04150). In words: NVS_NR_hGR: NovaScreen (NVS) Nuclear Receptor Binding Assay for human Glucocorticoid Receptor (GR) (AID 2283363).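 As to AC50: activity is loss of specific radioligand binding signal relative to DMSO.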 In short, it runs like this:
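Cell-free radioligand displacement assay on extracted human GR, read 16 h after dosing by filter-based scintillation counting. Screened in duplicate at 25 uM, then concentration series for actives; loss of signal versus DMSO baseline.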

In test [2] the target is Nuclear receptor subfamily 1 group I member 2 (Homo sapiens) (UniProt O75469). Nature of the test: NVS_NR_hPXR: NovaScreen (NVS) Nuclear Receptor Binding Assay for human Pregnane X Receptor (PXR) (AID 2283365).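 Also: a drop in FRET signal versus DMSO baseline means the compound binds.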 In short, it runs like this:
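Human PXR binding measured by TR-FRET in a cell-free format, 2 h exposure. Single-concentration duplicates at 25 uM preceded concentration-response retests of actives; endpoint fitted positively relative to DMSO, loss of signal indicating binding.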

Test [3] concerns the target Estrogen receptor beta (Homo sapiens) (UniProt Q92731). Nature of the test: OT_ER_ERbERb_1440: Odyssey Thera (OT) 24-hour HEK293T Protein-Complementation Assay for Estrogen Receptor-beta/-beta Homodimer (AID 2283380).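 Also: scored as signal increase over DMSO baseline for both agonists and antagonists.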 In short, it runs like this: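 HEK293T cells stably expressing ER beta LBD (aa 310-547) homodimer fragment-complementation reporter, dosed 24 h. Cells formaldehyde-fixed, Draq5-stained; gain in nuclear (agonist) or nuclear plus cytoplasmic (antagonist) fluorescence versus DMSO read by laser scanning cytometry.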

Test [4] addresses Estrogen receptor (Homo sapiens) (UniProt P03372). Nature of the test: OT_ERa_GFPERaERE_0480: Odyssey Thera (OT) 8-hour HeLa Transcription Induction Assay for Estrogen Receptor (AID 2283381; active = hit-call score of the fitted dose curve at least 0.9, where 1 is the maximum; inactive = score below 0.9). The method, boiled down:
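HeLa cells expressing GFP reporter under estrogen response element, imaged 8 h after dosing. GFP induction quantified by high-content fluorescence microscopy image analysis; gain of signal fitted versus DMSO.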

Test [5] shares this target. Nature of the test: OT_ERa_GFPERaERE_0120: Odyssey Thera (OT) 2-hour HeLa Transcription Induction Assay for Estrogen Receptor (AID 2283382). In short, it runs like this:
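HeLa cells were dosed for 2 h, then GFP reporter induction was quantified by fluorescence microscopy with high-content image analysis. Gain of signal fitted against DMSO baseline.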

For test [6], the target named is Bile acid receptor (Homo sapiens) (UniProt Q96RI1). Nature of the test: OT_FXR_FXRSRC1_0480: Odyssey Thera (OT) 8-hour HEK293T Protein-Complementation Assay for Farnesoid X receptor/SRC-1 Co-activator (AID 2283383). The method, boiled down: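 HEK293T protein-fragment complementation assay: FXR and SRC-1 coactivator are fused to reporter fragments, and their interaction restores a fluorescent reporter. Readout was taken 8 h after dosing, with gain of signal fit relative to DMSO.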

Test [7] shares this target. In words: OT_FXR_FXRSRC1_1440: Odyssey Thera (OT) 24-hour HEK293T Protein-Complementation Assay for Farnesoid X receptor/SRC-1 Co-activator (AID 2283384). In short, it runs like this: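 HEK293T cells, 24 h after chemical dosing. FXR–SRC-1 coactivator interaction read as fluorescence from protein-fragment complementation of a split reporter. Gain of signal fitted against DMSO baseline.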

The target in test [8] is guinea pig Sigma Receptor, Non-selective Binding, SIGMAR1 (gene 100135589) (UniProt Q60492). Nature of the test: NVS_OR_gSIGMA_NonSelective: NovaScreen (NVS) Nuclear Receptor Binding Assay for guinea pig Sigma Receptor, Non-selective Binding (AID 2283367). In short, it runs like this: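 Radioligand displacement on guinea pig brain membranes, read by filter-based scintillation counting 1 h after dosing. Loss of signal versus DMSO; initial duplicate single-point screen at 25 uM, actives followed in concentration series.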

The target in test [9] is Peroxisome proliferator-activated receptor gamma (Homo sapiens) (UniProt P37231). In words: NVS_NR_hPPARg: NovaScreen (NVS) Nuclear Receptor Binding Assay for human Peroxisome Proliferator-activated Receptor gamma (PPARg) (AID 2283370). The method, boiled down: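 Fluorescence polarization readout of ligand binding to extracted human PPARg, measured at 2 h. Duplicate single-point screen at 25 uM, then concentration-series retesting; activity defined as signal loss versus DMSO.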

In test [10] the target is mouse Estrogen Receptor alpha (Era), Esr1 (gene 13982) (UniProt P19785). Nature of the test: NVS_NR_mERa: NovaScreen (NVS) Nuclear Receptor Binding Assay for mouse Estrogen Receptor alpha (Era) (AID 2283378).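 Also: hit means loss of bound radioligand signal relative to DMSO.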 The method, boiled down: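 Filter radiodetection of radioligand displacement from extracted receptor protein, measured 18 h post-dose. Single 25 uM concentration in duplicate initially, with concentration-series follow-up. Binding loss fitted relative to DMSO.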

Test [11] concerns guinea pig Dopamine Transporter (DAT), gene 100714898. Nature of the test: NVS_TR_gDAT: NovaScreen (NVS) Transporter Assay for guinea pig Dopamine Transporter (DAT) (AID 2283369).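 Also: active compounds lower bound radioligand signal relative to DMSO.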 In short, it runs like this: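 Radioligand displacement on membranes from guinea pig striatum, 2 h exposure, bound label counted by filtration and scintillation. Tested at 25 uM in duplicate, then actives in concentration series to 50 uM; DMSO as negative control.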

Test [12] concerns the target human Dopamine Transporter (DAT), SLC6A3 (gene 6531) (UniProt Q01959). Nature of the test: NVS_TR_hDAT: NovaScreen (NVS) Transporter Assay for human Dopamine Transporter (DAT) (AID 2283374).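 Also: activity means loss of bound radioligand signal relative to DMSO.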 In short, it runs like this: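 Cell-free radioligand displacement binding at human DAT, 1 h after dosing, with filtration and scintillation counting. Primary screen in duplicate at 25 uM, actives then in concentration series. Loss of bound signal versus DMSO scored.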

The target of test [13] is human Norepinephrine Transporter (NET), SLC6A2 (gene 6530) (UniProt P23975). In words: NVS_TR_hNET: NovaScreen (NVS) Transporter Assay for human Norepinephrine Transporter (NET) (AID 2283377).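 As to AC50: displacement of radioligand from human NET seen as loss of scintillation signal.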 The method, boiled down: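 Cell-free radioligand binding using CHO-derived membrane protein expressing human NET, read by filter scintillation counting 1 h after dosing; loss of signal vs DMSO. Initial duplicate screen at 25 uM, actives retested in concentration series.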

The target of test [14] is Agonist Androgen Response Element (ARE), AR (gene 367) (UniProt P10275). Nature of the test: OT_AR_ARELUC_AG_1440: Odyssey Thera (OT) 24-hour CHO-K1 Luciferase Assay for Agonist Androgen Response Element (ARE) (AID 2283379). In short, it runs like this: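 CHO-K1 cells carrying an ARE-driven luciferase reporter were exposed to compounds for 24 h. Luminescence was then read after adding a D-luciferin/ATP mix, and activity was scored as a gain in signal over DMSO vehicle.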

Test [15] deals with Norway rat Vesicular Monoamine Transporter (VMAT2), neurotransmitter transporter, Slc18a2 (gene 25549) (UniProt Q01827). Nature of the test: NVS_TR_rVMAT2: NovaScreen (NVS) Transporter Assay for Norway rat Vesicular Monoamine Transporter (VMAT2), neurotransmitter transporter (AID 2283376).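 Also: actives lower the bound radioligand signal below the DMSO level.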 In short, it runs like this: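 Radioligand displacement binding on rat forebrain tissue preparation, filter-based scintillation read-out 1 hour after dosing. Primary screen in duplicate at 25 uM, then concentration series for actives; loss of signal versus DMSO.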

For test [16], the target named is human Serotonin Transporter (SERT), SLC6A4 (gene 6532) (UniProt P31645). Nature of the test: NVS_TR_hSERT: NovaScreen (NVS) Transporter Assay for human Serotonin Transporter (SERT) (AID 2283372). The method, boiled down:
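Radioligand binding to native SERT in human platelet membranes, read by filter-based scintillation counting 1 h after dosing. Primary screen in duplicate at 25 uM; actives followed up in concentration series; loss of signal versus DMSO baseline.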

Test [17] has as its target rat Serotonin Transporter (SERT), Slc6a4 (gene 25553) (UniProt P31652). Nature of the test: NVS_TR_rSERT: NovaScreen (NVS) Transporter Assay for rat Serotonin Transporter (SERT) (AID 2283375). In short, it runs like this: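 Radioligand binding with competitive displacement on rat forebrain membrane preparations, counted by filtration and scintillation after 1 h. Primary single-point duplicates at 25 uM; active chemicals followed up in concentration-response. DMSO served as baseline.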

“And” between values parts separate entries of the source, which are not always exact repeats. Equal entries are not always repeated. Inconclusive results are not listed. Some structures have more than one record in an assay (separate samples or runs), and their calls can disagree. The source made the active and inactive calls. The calls were made as follows, unless noted: active = hit-call score of the fitted dose curve at least 0.9, where 1 is the maximum; inconclusive = response in the unintended direction; inactive = score below 0.9.

In general, AC50 refers to the concentration giving half of the maximal activity seen.

Sequence of Nuclear receptor subfamily 1 group I member 2 (Homo sapiens) (O75469 whole entry, looked up): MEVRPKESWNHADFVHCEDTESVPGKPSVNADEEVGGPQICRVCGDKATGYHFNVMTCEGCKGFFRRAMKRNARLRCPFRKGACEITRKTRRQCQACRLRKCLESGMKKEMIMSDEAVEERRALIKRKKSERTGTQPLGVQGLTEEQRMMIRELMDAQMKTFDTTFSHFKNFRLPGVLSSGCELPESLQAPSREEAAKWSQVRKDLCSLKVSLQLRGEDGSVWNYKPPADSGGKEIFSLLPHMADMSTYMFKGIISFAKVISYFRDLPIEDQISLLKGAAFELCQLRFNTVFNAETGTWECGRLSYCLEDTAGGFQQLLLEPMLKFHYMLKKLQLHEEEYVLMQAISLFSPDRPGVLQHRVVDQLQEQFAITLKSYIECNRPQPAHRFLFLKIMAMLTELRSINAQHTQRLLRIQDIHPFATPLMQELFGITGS
Sequence of human Dopamine Transporter (DAT), SLC6A3 (gene 6531) (Q01959 whole entry, looked up): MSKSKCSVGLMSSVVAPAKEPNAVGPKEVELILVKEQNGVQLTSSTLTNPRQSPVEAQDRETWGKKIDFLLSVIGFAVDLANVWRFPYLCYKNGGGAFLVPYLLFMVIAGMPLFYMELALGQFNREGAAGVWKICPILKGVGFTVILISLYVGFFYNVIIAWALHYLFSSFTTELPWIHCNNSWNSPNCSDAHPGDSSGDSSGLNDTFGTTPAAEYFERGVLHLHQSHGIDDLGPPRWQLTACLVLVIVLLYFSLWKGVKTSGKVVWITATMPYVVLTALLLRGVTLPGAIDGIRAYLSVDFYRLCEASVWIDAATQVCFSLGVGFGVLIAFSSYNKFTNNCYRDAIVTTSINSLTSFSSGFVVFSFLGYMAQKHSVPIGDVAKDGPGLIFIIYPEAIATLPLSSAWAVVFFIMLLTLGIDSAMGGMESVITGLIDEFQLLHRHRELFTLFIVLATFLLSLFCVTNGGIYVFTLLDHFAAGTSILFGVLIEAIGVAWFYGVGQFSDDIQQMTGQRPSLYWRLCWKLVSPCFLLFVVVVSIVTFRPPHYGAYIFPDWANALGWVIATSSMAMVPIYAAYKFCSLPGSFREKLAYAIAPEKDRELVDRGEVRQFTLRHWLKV
Sequence of Peroxisome proliferator-activated receptor gamma (Homo sapiens) (P37231 whole entry, looked up): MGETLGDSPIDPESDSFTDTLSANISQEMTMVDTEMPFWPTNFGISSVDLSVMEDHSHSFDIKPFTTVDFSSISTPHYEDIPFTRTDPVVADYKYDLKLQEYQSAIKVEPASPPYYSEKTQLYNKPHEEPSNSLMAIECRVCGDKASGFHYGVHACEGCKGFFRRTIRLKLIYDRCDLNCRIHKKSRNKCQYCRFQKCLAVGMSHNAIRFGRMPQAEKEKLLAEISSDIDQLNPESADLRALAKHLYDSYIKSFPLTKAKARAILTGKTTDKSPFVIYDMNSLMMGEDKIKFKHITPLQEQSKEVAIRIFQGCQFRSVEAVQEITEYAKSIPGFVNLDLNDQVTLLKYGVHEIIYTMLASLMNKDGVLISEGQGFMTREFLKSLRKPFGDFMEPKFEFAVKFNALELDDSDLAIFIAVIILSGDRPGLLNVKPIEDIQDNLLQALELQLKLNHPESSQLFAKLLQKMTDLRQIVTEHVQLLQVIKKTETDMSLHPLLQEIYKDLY
Sequence of mouse Estrogen Receptor alpha (Era), Esr1 (gene 13982) (P19785 whole entry, looked up): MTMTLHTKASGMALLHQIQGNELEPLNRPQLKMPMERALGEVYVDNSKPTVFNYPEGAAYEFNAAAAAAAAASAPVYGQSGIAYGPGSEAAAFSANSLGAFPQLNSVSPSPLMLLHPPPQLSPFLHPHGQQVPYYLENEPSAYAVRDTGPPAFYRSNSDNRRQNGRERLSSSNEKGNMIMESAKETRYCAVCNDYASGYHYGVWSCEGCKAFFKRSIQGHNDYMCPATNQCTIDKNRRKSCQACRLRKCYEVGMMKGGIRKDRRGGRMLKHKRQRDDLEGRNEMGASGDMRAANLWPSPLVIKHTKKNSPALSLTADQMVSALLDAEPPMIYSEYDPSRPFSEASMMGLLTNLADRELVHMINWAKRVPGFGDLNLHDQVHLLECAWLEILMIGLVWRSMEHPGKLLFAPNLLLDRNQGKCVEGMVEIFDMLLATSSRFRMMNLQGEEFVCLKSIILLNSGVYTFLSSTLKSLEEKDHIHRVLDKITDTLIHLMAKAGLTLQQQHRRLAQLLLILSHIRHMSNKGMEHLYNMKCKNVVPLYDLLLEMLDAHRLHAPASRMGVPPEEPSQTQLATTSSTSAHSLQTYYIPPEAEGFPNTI
Sequence of Estrogen receptor (Homo sapiens) (P03372 whole entry, looked up): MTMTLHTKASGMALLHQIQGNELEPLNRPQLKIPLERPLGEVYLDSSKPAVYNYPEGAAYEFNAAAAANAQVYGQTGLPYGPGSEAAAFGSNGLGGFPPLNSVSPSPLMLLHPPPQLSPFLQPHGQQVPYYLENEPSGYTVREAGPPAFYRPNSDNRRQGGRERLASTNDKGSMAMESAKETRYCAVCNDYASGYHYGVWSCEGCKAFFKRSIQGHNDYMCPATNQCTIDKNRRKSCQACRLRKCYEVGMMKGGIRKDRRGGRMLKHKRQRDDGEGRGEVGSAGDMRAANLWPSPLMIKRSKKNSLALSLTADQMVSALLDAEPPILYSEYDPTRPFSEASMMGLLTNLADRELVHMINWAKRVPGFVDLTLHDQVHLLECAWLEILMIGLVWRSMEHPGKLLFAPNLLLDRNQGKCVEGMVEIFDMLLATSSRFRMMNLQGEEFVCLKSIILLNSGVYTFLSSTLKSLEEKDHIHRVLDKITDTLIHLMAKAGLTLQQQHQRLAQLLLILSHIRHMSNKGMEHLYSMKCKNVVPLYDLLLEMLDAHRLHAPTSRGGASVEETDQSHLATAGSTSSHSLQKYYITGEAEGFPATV
Sequence of human Norepinephrine Transporter (NET), SLC6A2 (gene 6530) (P23975 whole entry, looked up): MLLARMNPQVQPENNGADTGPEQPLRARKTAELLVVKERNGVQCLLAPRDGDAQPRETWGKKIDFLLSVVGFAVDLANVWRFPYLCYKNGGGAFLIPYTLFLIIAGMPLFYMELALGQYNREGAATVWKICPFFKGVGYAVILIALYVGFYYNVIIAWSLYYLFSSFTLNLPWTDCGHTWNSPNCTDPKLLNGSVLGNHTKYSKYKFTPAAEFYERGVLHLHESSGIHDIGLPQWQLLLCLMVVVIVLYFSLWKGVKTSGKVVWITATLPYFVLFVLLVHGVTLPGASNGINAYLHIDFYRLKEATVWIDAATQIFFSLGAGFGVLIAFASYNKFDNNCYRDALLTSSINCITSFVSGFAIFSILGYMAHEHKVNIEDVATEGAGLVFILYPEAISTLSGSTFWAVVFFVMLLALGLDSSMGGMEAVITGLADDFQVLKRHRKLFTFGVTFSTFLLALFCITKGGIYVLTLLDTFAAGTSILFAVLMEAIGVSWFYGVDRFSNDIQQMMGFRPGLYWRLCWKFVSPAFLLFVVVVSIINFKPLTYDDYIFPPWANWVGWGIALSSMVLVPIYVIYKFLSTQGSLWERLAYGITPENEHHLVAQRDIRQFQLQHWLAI
Sequence of Glucocorticoid receptor (Homo sapiens) (P04150 whole entry, looked up): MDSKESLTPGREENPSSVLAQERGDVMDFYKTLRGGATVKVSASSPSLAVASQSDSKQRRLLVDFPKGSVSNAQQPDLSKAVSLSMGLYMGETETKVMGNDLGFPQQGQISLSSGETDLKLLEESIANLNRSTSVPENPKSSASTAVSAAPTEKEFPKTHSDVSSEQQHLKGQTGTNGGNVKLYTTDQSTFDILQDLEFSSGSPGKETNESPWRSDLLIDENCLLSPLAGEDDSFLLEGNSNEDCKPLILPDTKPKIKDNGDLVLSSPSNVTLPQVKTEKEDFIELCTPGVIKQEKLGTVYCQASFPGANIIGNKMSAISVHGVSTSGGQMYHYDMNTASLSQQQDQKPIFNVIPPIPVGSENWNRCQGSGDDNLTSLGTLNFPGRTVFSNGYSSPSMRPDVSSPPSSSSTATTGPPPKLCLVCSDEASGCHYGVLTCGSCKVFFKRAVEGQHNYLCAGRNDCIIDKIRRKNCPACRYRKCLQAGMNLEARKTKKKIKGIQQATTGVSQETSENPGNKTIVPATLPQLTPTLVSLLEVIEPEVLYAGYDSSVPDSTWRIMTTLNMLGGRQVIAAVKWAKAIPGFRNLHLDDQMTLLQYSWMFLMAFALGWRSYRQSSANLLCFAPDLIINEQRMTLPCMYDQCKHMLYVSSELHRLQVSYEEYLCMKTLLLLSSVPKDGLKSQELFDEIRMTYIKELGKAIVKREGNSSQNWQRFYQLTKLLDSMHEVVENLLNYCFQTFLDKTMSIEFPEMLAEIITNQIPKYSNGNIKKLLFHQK
Sequence of Estrogen receptor beta (Homo sapiens) (Q92731 whole entry, looked up, the tested form may be a part): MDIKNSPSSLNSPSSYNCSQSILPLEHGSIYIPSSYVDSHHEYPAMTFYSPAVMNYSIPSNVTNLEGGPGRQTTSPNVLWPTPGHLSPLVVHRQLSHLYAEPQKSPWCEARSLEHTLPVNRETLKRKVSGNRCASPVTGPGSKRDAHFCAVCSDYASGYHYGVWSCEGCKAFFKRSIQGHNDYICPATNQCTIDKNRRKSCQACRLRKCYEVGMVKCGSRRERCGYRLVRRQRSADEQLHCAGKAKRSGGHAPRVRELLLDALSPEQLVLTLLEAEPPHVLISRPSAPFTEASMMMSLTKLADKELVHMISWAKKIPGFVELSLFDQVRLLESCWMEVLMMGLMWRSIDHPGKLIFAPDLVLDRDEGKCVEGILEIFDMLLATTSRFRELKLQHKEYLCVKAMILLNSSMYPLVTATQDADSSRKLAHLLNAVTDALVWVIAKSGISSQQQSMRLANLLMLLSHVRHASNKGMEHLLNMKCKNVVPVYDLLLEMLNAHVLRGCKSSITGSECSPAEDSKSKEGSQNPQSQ
Sequence of guinea pig Sigma Receptor, Non-selective Binding, SIGMAR1 (gene 100135589) (Q60492 whole entry, looked up): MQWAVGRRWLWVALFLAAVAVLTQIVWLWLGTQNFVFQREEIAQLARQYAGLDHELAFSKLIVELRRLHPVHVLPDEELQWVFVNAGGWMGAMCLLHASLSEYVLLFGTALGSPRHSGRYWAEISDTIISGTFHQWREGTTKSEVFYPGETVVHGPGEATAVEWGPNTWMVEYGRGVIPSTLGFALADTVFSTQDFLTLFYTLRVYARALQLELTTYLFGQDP

For `OCC(O)CO`, the AC50 was 4.96 µM (active) in [1] and 5.1 µM (active) in test [2]. The compound was called inactive in test [3], in test [4], in test [5], in test [6] and in test [7].

For `COS(=O)(=O)OC`, the outcome in [8], in test [4] and in test [5] was inactive.

Consider `ClC1=C(Cl)[C@]2(Cl)[C@@H]3[C@@H]4C[C@@H]([C@H]5O[C@@H]45)[C@@H]3[C@@]1(Cl)C2(Cl)Cl`, for which the call in test [1], in test [9], in test [4] and in test [5] was inactive.

In the case of `Oc1c(Cl)c(Cl)c(Cl)c(Cl)c1Cl`, the compound was classed as inactive in test [1], in [9], in test [10], in [4] and in test [5].

Consider `CCOC(=O)C(O)(c1ccc(Cl)cc1)c1ccc(Cl)cc1`, for which the call in [1], in [10], in test [14], in test [3], in [4] and in test [5] was inactive. Also, the AC50 in test [11] was 14.3 µM (active); in test [12] it was 3.45 µM (active); in test [13] it was 15.5 µM (active).

On to `CC(c1ccc(O)cc1)(c1ccc(O)cc1)c1ccc(O)cc1`, for which the AC50 is 4.96 µM (active) in test [9], 768 nM (active) in test [10], 3.62 µM (active) in test [4] and 2.96 µM (active) in [5].

Consider `CC(C)(c1ccccc1)c1ccc(O)cc1`, for which the AC50 was 5.28 µM (active) and 6.67 µM (active) and 16.2 µM (active) in [1]; 12.7 µM (active) and 25 µM (active) in [2]; 15.9 µM (active) in test [11]; 25 µM (active) in test [9]; 5.98 µM (active) in [12]; 15.5 µM (active) in test [13]. Moreover, the AC50 in test [10] is 2.98 µM (active) and 11 µM (active); in [3], 2 µM (active) and 11.9 µM (active) and 2.17 µM (active); in test [4] it was 770 nM (active) and 897 nM (active) and 861 nM (active); in test [5] it was 633 nM (active) and 791 nM (active) and 967 nM (active). Also, the result in test [2], in test [9] and in test [10] was inactive.

Turning to `Clc1ccc(C(c2ccccc2Cl)C(Cl)(Cl)Cl)cc1` (configuration not stated), the compound was classed as inactive in test [2] and in [10]. Besides, the AC50 in test [10] is 51.7 nM (active); in test [3], 2.14 µM (active) and 2.1 µM (active) and 2.35 µM (active).

Turning to `Cc1cccc(C)c1N`, the concentration at half-maximal activity (AC50) in test [9] was 0.0218 µM (active). For the same compound, the result in [3], in [4], in [5], in test [6] and in test [7] was inactive.

Regarding `CC(C)C(=O)OCC(C)(C)C(OC(=O)C(C)C)C(C)C` (configuration not stated), the compound was classed as inactive in test [9], in test [13], in [10], in [3], in test [4] and in test [5].

As for `Nn1cnnc1`, the outcome in test [9], in test [3], in test [4] and in test [5] was inactive. The AC50 in test [15] was 10.9 µM (active).

For the compound `O=C(NC(=O)c1cc(F)c(F)cc1Cl)Nc1cc(F)ccc1N1CCC(C(=O)O)CC1`, the compound was classed as inactive in test [9], in [4] and in test [5].

`Cc1ccccc1CO[C@@H]1C[C@@]2(C(C)C)CC[C@]1(C)O2`: the AC50 in test [16] was 4.86 µM (active); in test [12] it was 11.2 µM (active); in test [17], 6.62 µM (active). Also, the compound was called inactive in test [14].

For `CN(C)c1nc(=O)n(C2CCCCC2)c(=O)n1C`, the call in test [3], in [4], in [5], in test [6] and in test [7] was inactive.

Take `ClC1=C(Cl)[C@]2(Cl)[C@@H]3[C@@H](Cl)[C@H]4O[C@H]4[C@@H]3C1(Cl)C2(Cl)Cl`: in [3], the AC50 is 14.4 µM (active). For the same compound, the compound was called inactive in test [4] and in [5].

Take `O=S(=O)(O)C(F)(F)C(F)(F)C(F)(F)C(F)(F)F`: the compound was classed as inactive in test [3], in test [4] and in test [5].

For `CCC(C)(CC)c1cc(NC(=O)c2c(OC)cccc2OC)on1`, the call in test [3] was inactive.

Consider `Cc1cccc([N+](=O)[O-])c1`, for which the call in test [4] and in test [5] was inactive.

Consider `CCC(C)c1cc([N+](=O)[O-])cc([N+](=O)[O-])c1O` (configuration not stated), for which the call in test [9], in [3], in [4], in test [5] and in test [7] was inactive.

Source of the values: PubChem BioAssay (EPA / NIEHS).
